Screens from PubChem BioAssay.
KLF5 inh – inhibitors of KLF5 expression | AID 1700 | actives 0.23% (n = 290,000) | inhibition, % at 5 µM | DLD-1 KLF5 promoter-luciferase reporter, luminescence;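 active means inhibition above a per-plate limit of that plate's mean compound inhibition plus 3 SD, cut at about 60% in these data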;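 further: 0% = DMSO wells and 100% = LY294002 at 200 µM; higher means less KLF5 promoter-driven luciferase light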
BaF3 tox – counter-screen for JAK2V617F inhibitors: parental Ba/F3 viability inhibitors | inhibition, % at 5.6 µM | CellTiter-Glo ATP luminescence | actives 1.1% (n = 220,000) | AID 1486;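 active means inhibition above a per-campaign cutoff, the mean inhibition of all tested compounds plus 3 SD, cut at about 27% in these data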;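 further: 0% = DMSO wells and 100% = JAK Inhibitor I control wells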
IEC-6 cytotox – IEC-6 cytotoxicity, counter-screen for KLF5 inhibitors; luminescence viability; actives 0.78% (n = 290,000); inhibition, % at 5 µM;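 further: 0% = plate median of test compound wells and 100% = cytotoxic reference compound wells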
APP transl inh – APP translation inhibition; SH-SY5Y APP 5'UTR-luciferase reporter, luminescence; inhibition, % at 2 µM; actives 0.82% (n = 190,000);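 active means inhibition above a set limit, derived from the sample mean plus 3 SD, cut at about 45% in these data; inconclusive means one replicate passes the limit while the other fails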
Ba/F3 V617F tox – lowers viability of Ba/F3 cells expressing EpoR and JAK2V617F | ATP luminescence | inhibition, % at 5.6 µM | actives 1.1% (n = 220,000) | AID 1446;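 active means inhibition above the campaign mean plus 3 SD over all tested compounds, cut at about 24% in these data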;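 further: cytokine-independent growth of Ba/F3 cells driven by EpoR plus mutant JAK2; 0% = DMSO-treated cells and 100% = JAK inhibitor I control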
aSyn UTR inh – 5' untranslated region of α-synuclein, MLPCN primary screen; inhibition, % (tested at 7.5 µM); AID 1813; actives 0.82% (n = 300,000); alpha-synuclein 5'UTR reporter, inhibitor activity; in the data active means inhibition above about 60%; inconclusive means no clear call, values can overlap the other calls;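 further: H4 neuroglioblastoma cells stably carrying SNCA 5'UTR luciferase fusion; 0% = DMSO wells and 100% = positive control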
IEC-6 tox confirm – IEC-6 cytotoxicity, confirmation assay; shares compounds with IEC-6 cytotox; IEC-6 rat intestinal epithelial viability, luminescence; inhibition, % at 5 µM; actives 63% (n = 1,900); AID 1907;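 further: 0% = vehicle and 100% = reference cytotoxic drug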
* marks the source's active call; other numbers are inactive results; ? = inconclusive; . = not tested or not shown. The list is not random: actives were taken first. Their share in the collection is about 2.2%. Unless noted, no stated cut-off is given here; in the data, active means inhibition above about 22%; inactive means the rest.

SMILES | KLF5 inh | BaF3 tox | IEC-6 cytotox | APP transl inh | Ba/F3 V617F tox | aSyn UTR inh | IEC-6 tox confirm
Cc1cc2c(cc1C)C(c1ccccc1OC(C)C)CC(=O)N2 (configuration not stated) | 27.4 | . | 44.5* | . | . | -12.2 | 30.6*
O=[N+]([O-])c1ccc(/C=N/Nc2ncccc2[N+](=O)[O-])s1 | . | . | . | . | . | -9.1 | .
O=C(NCCN1CCCCCC1)C1CC(=O)N(CCc2ccccc2)C1 (configuration not stated) | -20.6 | 5.7 | -4.5 | 6.0 | -2.4 | 19.8 | .
CCOc1ccccc1OCC(=O)N/N=C(\C)Cc1ccc(OC)cc1 | 55.5 | 73.4* | 69.8* | 92.5* | 72.0* | 86.5* | -17.0
COc1ccc(C(=O)C(CCCCC(CN(C)C)C(=O)c2ccc(OC)cc2)CN(C)C)cc1 (configuration not stated) | -25.2 | 8.4 | 5.2 | -20.7 | 1.7 | -7.4 | .
CCOc1ccccc1OCCCC(=O)N1CCN(S(=O)(=O)c2ccc(C)cc2)CC1 | -10.2 | -0.8 | -7.1 | -4.5 | -1.2 | 9.2 | .
CC1=C(C(=O)Nc2ccc(CC(=O)NCc3ccc(OC(C)C)cc3)cc2)SCCO1 | 47.4 | . | 82.2* | . | . | 55.7 | 60.3*
CCCNS(=O)(=O)c1ccc(CCC(=O)Nc2ccc3c(c2)OCCO3)cc1 | -12.2 | 3.5 | -2.3 | 6.4 | -3.2 | -1.3 | .
Cc1cccc(C(=O)Nc2ccccc2SCC2CSc3nc4ccccc4c(=O)n32)c1 (configuration not stated) | -25.7 | 0.8 | 65.6* | -11.1 | -1.6 | 37.8 | 44.0*
COc1ccc(-c2c(C#N)c(N)nc3c2CCc2ccccc2-3)cc1OC | 22.4 | 10.2 | 33.8* | 18.7 | 21.8 | -40.3 | 23.9*
Cc1cccc(Nc2ncnc3ccc(Br)cc23)c1 | 5.1 | 10.0 | 42.4* | -11.6 | 7.1 | 3.5 | 41.9*
O=C(COc1ccc([N+](=O)[O-])cc1)Nc1ccc(C(=O)NCc2cccnc2)cc1 | -22.2 | 1.4 | 30.3* | -8.7 | 10.1 | 14.1 | -6.3
S=C(Nc1ccccc1)Nc1nccs1 | -114.8 | 0.2 | 42.1* | . | 2.4 | -176.5 | 8.1
C=CCNc1nc2c(c(=O)n(C)c(=O)n2C)n1CC | 4.7 | 5.2 | -2.9 | -4.6 | -3.8 | 13.1 | .
CC(C)c1ccc(Nc2nnc(SCC(=O)Nc3ncc(S(=O)(=O)c4ccc([N+](=O)[O-])cc4)s3)s2)cc1 | -13.4 | 4.7 | -4.1 | -64.3 | -1.3 | -66.5 | .
C[C@]12CC[C@@H]3c4ccc(OC(=O)c5ccccc5)cc4CC[C@H]3[C@@H]1CC[C@@H]2O | -1.3 | 3.5 | 2.2 | -14.4 | 3.3 | -11.9 | .
COc1cc(C(=O)NNC(=O)C2CC=CCC2C(=O)O)cc(OC)c1OC (configuration not stated) | 39.0 | 44.4* | 70.1* | 64.8* | 60.3* | 5.2 | -3.2
O=c1c2ccccc2nc2n1C(CSc1ccccc1)CS2 (configuration not stated) | -15.5 | 1.2 | 4.1 | -16.9 | -1.4 | -11.6 | .
CC1(C)CN=C(NC2CCCCC2)S1 | -15.2 | 1.3 | 4.4 | -2.5 | -2.2 | -23.3 | .
CCc1cc2c(=O)[nH]c(-c3ccccn3)nc2s1 | -105.4 | 1.6 | 27.0* | -33.7 | -3.1 | ? | 48.6*
NNC(=O)/C=C/c1ccc(Cl)cc1Cl | -14.0 | 2.9 | 5.4 | 2.6 | -2.5 | -34.4 | .
CCN(CC)CCCNC(=O)c1cc2c(=O)n(CC)c3ccccc3c2s1 | -13.1 | . | 25.8* | . | . | -107.5 | 10.6
Cc1ccc(C(=O)Nc2ccn(Cc3ccc(F)cc3)n2)o1 | -43.6 | 2.0 | 74.4* | -5.7 | 23.2 | -65.4 | 8.7
O=C(Nc1ccc2oc(-c3cccnc3)nc2c1)c1ccco1 | -56.9 | 8.3 | -2.9 | -21.4 | 4.9 | -134.7 | .
Cc1nc2scc(-c3ccccc3)c2c(=O)n1N | -6.6 | 0.1 | 0.8 | 12.9 | -4.2 | 1.7 | .
O=C(Nc1ccccn1)c1csc2c1CCCC2 | -108.0 | 5.4 | 2.8 | -132.6 | 0.8 | -162.8 | .
Cc1ccc(C(=O)c2cc([N+](=O)[O-])ccc2N2CCCCC2)cc1 | 55.9 | 76.4* | 88.9* | . | 79.5* | 81.1* | 65.2*
COC(/C(=N/O)c1ccc(Cl)cc1)c1ccccc1 (configuration not stated) | -21.8 | . | 28.5* | . | . | -7.9 | 11.1
CC1(C)CC(=O)N(c2ccc(C#N)cc2)C(=O)C1 | -33.5 | . | -4.3 | . | . | -8.3 | .
COc1ccc(CCNCc2c(OC)ccc3ccccc23)cc1OC | -24.2 | . | 25.6* | . | . | 16.4 | 4.2
